# Laboratory results as given in PubChem BioAssay AID1159580 (chemical genetic matrix, 2015).
# In all, about 5,500 compounds went through this assay and about 2,000 (36%) were called active. Another 18% or so got no clear call; they are omitted. Some of the results follow. Unmarked numbers belong to inactive results. No stated cut-off is given here; in the data, active means normalized growth mostly below about 0.91 (no sharp cut-off); inconclusive means no clear call, values can overlap the other calls; inactive means mostly above about 0.92.
# Experiment: chemical genetic growth profiling, strain panel (AID 1159580);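 further: tested at 20 µM; growth read once vehicle control cultures reached saturation at 30 °C; 1 = growth at the plate median or of vehicle wells; lower values mean less growth of the strain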
# Details: growth OD
compound,measurement,setting,value
CN1C2CCC1CC(OC(c1ccccc1)c1ccccc1)C2 (stereo not given),normalized growth,"S. cerevisiae deletion strains, locus YJR043C, strain POL32, active compounds read low",0.95
same,normalized growth,"S. cerevisiae deletion strains, locus YJR075W, strain HOC1, active compounds read low",0.847 (active)
same,normalized growth,"S. cerevisiae deletion strains, locus YKL009W, strain mrt4, active compounds read low",0.918
same,normalized growth,"S. cerevisiae deletion strains, locus YKL068W, active compounds read low",0.986
same,normalized growth,"S. cerevisiae deletion strains, locus YKL085W, strain MDH1 (second series), active compounds read low",0.978
same,normalized growth,"S. cerevisiae deletion strains, locus YKL085W, strain MDH1, active compounds read low",0.978
same,normalized growth,"S. cerevisiae deletion strains, locus YKL160W, strain elf1, active compounds read low",1
same,normalized growth,"S. cerevisiae deletion strains, locus YKR001C, strain vps1, active compounds read low",0.926
same,normalized growth,"S. cerevisiae deletion strains, locus YKR026C, strain gcn3, active compounds read low",0.972
same,normalized growth,"S. cerevisiae deletion strains, locus YKR091W, strain srl3, active compounds read low",0.971
same,normalized growth,"S. cerevisiae deletion strains, locus YLL001W, strain dnm1, active compounds read low",1.01
same,normalized growth,"S. cerevisiae deletion strains, locus YLL026W, active compounds read low",0.991
same,normalized growth,"S. cerevisiae deletion strains, locus YLL041C, strain sdh2, active compounds read low",0.995
same,normalized growth,"S. cerevisiae deletion strains, locus YLR027C, strain aat2, active compounds read low",0.989
same,normalized growth,"S. cerevisiae deletion strains, locus YLR039C, strain RIC1, active compounds read low",0.795
same,normalized growth,"S. cerevisiae deletion strains, locus YLR058C, strain SHM2, active compounds read low",0.91
same,normalized growth,"S. cerevisiae deletion strains, locus YLR102C, strain apc9, active compounds read low",0.996
same,normalized growth,"S. cerevisiae deletion strains, locus YLR221C, strain rsa3, active compounds read low",0.985
same,normalized growth,"S. cerevisiae deletion strains, locus YLR258W, strain gsy2, active compounds read low",0.982
same,normalized growth,"S. cerevisiae deletion strains, locus YLR262C, strain YPT6 (second series), active compounds read low",1.04
same,normalized growth,"S. cerevisiae deletion strains, locus YLR262C, strain YPT6, active compounds read low",0.647
same,normalized growth,"S. cerevisiae deletion strains, locus YLR268W, strain sec22, active compounds read low",0.96
same,normalized growth,"S. cerevisiae deletion strains, locus YLR320W, strain mms22, active compounds read low",0.951
same,normalized growth,"S. cerevisiae deletion strains, locus YLR330W, strain CHS5, active compounds read low",0.809 (active)
same,normalized growth,"S. cerevisiae deletion strains, locus YLR342W, strain FKS1 (second series), active compounds read low",0.842
same,normalized growth,"S. cerevisiae deletion strains, locus YLR342W, strain FKS1, active compounds read low",0.997
same,normalized growth,"S. cerevisiae deletion strains, locus YLR357W, strain rsc2, active compounds read low",0.958
same,normalized growth,"S. cerevisiae deletion strains, locus YLR370C, strain arc18, active compounds read low",0.987
same,normalized growth,"S. cerevisiae deletion strains, locus YLR371W, strain rom2, active compounds read low",0.969
same,normalized growth,"S. cerevisiae deletion strains, locus YLR384C, strain iki3, active compounds read low",0.999
same,normalized growth,"S. cerevisiae deletion strains, locus YLR418C, strain cdc73, active compounds read low",0.814 (active)
same,normalized growth,"S. cerevisiae deletion strains, locus YML016C, strain PPZ1, active compounds read low",0.981
same,normalized growth,"S. cerevisiae deletion strains, locus YML032C, strain rad52, active compounds read low",0.979
same,normalized growth,"S. cerevisiae deletion strains, locus YML120C, strain ndi1, active compounds read low",0.985
same,normalized growth,"S. cerevisiae deletion strains, locus YML124C, strain tub3, active compounds read low",0.993
same,normalized growth,"S. cerevisiae deletion strains, locus YMR058W, strain fet3, active compounds read low",0.978
same,normalized growth,"S. cerevisiae deletion strains, locus YMR078C, strain ctf18, active compounds read low",0.954
same,normalized growth,"S. cerevisiae deletion strains, locus YMR125W, strain sto1, active compounds read low",0.963
same,normalized growth,"S. cerevisiae deletion strains, locus YMR129W, active compounds read low",0.984
same,normalized growth,"S. cerevisiae deletion strains, locus YMR205C, strain PFK2, active compounds read low",0.969
same,normalized growth,"S. cerevisiae deletion strains, locus YMR223W, strain ubp8, active compounds read low",0.948
same,normalized growth,"S. cerevisiae deletion strains, locus YMR231W, strain pep5, active compounds read low",1
same,normalized growth,"S. cerevisiae deletion strains, locus YMR263W, strain SAP30, active compounds read low",1
same,normalized growth,"S. cerevisiae deletion strains, locus YMR307W, strain GAS1, active compounds read low",0.807
same,normalized growth,"S. cerevisiae deletion strains, locus YNL067W, strain RPL9B, active compounds read low",0.898
same,normalized growth,"S. cerevisiae deletion strains, locus YNL071W, strain lat1, active compounds read low",0.964
same,normalized growth,"S. cerevisiae deletion strains, locus YNL128W, strain TEP1, active compounds read low",0.925
same,normalized growth,"S. cerevisiae deletion strains, locus YNL175C, strain NOP13, active compounds read low",1.03
same,normalized growth,"S. cerevisiae deletion strains, locus YNL197C, strain WHI3, active compounds read low",1.03
same,normalized growth,"S. cerevisiae deletion strains, locus YNL209W, strain ssb2, active compounds read low",0.981
same,normalized growth,"S. cerevisiae deletion strains, locus YNL224C, strain SQS1, active compounds read low",1.01
same,normalized growth,"S. cerevisiae deletion strains, locus YNL233W, strain BNI4, active compounds read low",0.766 (active)
same,normalized growth,"S. cerevisiae deletion strains, locus YNL248C, strain rpa49, active compounds read low",0.969
same,normalized growth,"S. cerevisiae deletion strains, locus YNL250W, strain rad50, active compounds read low",0.971
same,normalized growth,"S. cerevisiae deletion strains, locus YNL271C, strain bni1, active compounds read low",0.967
same,normalized growth,"S. cerevisiae deletion strains, locus YNL298W, strain CLA4, active compounds read low",0.95
same,normalized growth,"S. cerevisiae deletion strains, locus YNL307C, strain MCK1, active compounds read low",0.91
same,normalized growth,"S. cerevisiae deletion strains, locus YNL322C, strain KRE1 (second series), active compounds read low",0.98
same,normalized growth,"S. cerevisiae deletion strains, locus YNL322C, strain KRE1, active compounds read low",0.973
same,normalized growth,"S. cerevisiae deletion strains, locus YNR049C, strain mso1, active compounds read low",0.984
same,normalized growth,"S. cerevisiae deletion strains, locus YNR052C, strain pop2, active compounds read low",0.972
same,normalized growth,"S. cerevisiae deletion strains, locus YOL006C, strain TOP1, active compounds read low",0.597
same,normalized growth,"S. cerevisiae deletion strains, locus YOL012C, strain htz1",1
same,normalized growth,"S. cerevisiae deletion strains, locus YOL147C, strain pex11, active compounds read low",0.985
same,normalized growth,"S. cerevisiae deletion strains, locus YOR001W, strain rrp6, active compounds read low",0.99
same,normalized growth,"S. cerevisiae deletion strains, locus YOR061W, strain CKA2, active compounds read low",0.979
same,normalized growth,"S. cerevisiae deletion strains, locus YOR069W, strain VPS5, active compounds read low",0.971
same,normalized growth,"S. cerevisiae deletion strains, locus YOR070C, strain gyp1, active compounds read low",0.989
same,normalized growth,"S. cerevisiae deletion strains, locus YOR080W, strain dia2, active compounds read low",0.989
same,normalized growth,"S. cerevisiae deletion strains, locus YOR083W, strain WHI5 (second series), active compounds read low",0.998
same,normalized growth,"S. cerevisiae deletion strains, locus YOR083W, strain WHI5, active compounds read low",0.998
same,normalized growth,"S. cerevisiae deletion strains, locus YOR106W, strain vam3, active compounds read low",1
same,normalized growth,"S. cerevisiae deletion strains, locus YOR136W, strain idh2, active compounds read low",0.972
same,normalized growth,"S. cerevisiae deletion strains, locus YOR144C, strain elg1, active compounds read low",0.993
same,normalized growth,"S. cerevisiae deletion strains, locus YOR184W, strain ser1, active compounds read low",0.774 (active)
same,normalized growth,"S. cerevisiae deletion strains, locus YOR265W, strain rbl2, active compounds read low",0.988
same,normalized growth,"S. cerevisiae deletion strains, locus YOR270C, strain vph1, active compounds read low",0.943
same,normalized growth,"S. cerevisiae deletion strains, locus YOR290C, strain snf2, active compounds read low",0.967
same,normalized growth,"S. cerevisiae deletion strains, locus YOR316C, strain cot1, active compounds read low",0.986
same,normalized growth,"S. cerevisiae deletion strains, locus YPL051W, strain arl3, active compounds read low",0.995
same,normalized growth,"S. cerevisiae deletion strains, locus YPL078C, strain atp4, active compounds read low",0.998
same,normalized growth,"S. cerevisiae deletion strains, locus YPL106C, strain sse1, active compounds read low",0.912
same,normalized growth,"S. cerevisiae deletion strains, locus YPL240C, strain hsp82, active compounds read low",0.995
same,normalized growth,"S. cerevisiae deletion strains, locus YPL241C, strain CIN2, active compounds read low",0.999
same,normalized growth,"S. cerevisiae deletion strains, locus YPR119W, strain clb2, active compounds read low",0.973
same,normalized growth,"S. cerevisiae deletion strains, locus YPR141C, strain kar3, active compounds read low",0.966
same,normalized growth,"S. cerevisiae deletion strains, locus YPR163C, strain tif3, active compounds read low",0.952
same,normalized growth,"S. cerevisiae deletion strains, locus YPR167C, strain met16, active compounds read low",0.965
same,normalized growth,"S. cerevisiae deletion strains, strain wtn01, active compounds read low",0.977
same,normalized growth,"S. cerevisiae strains, strain wild type, active compounds read low",0.882 (active)
